In PubChem BioAssay (NCI):
This is part of a sample that, as a whole, favours compounds with a hit. Of some 79,000 tested, about 15% had one in any assay. Active and inactive are the calls of the source. Rule as the data show it: active = growth inhibition above about 70%; inactive = the rest.

What was measured:
[1] = NCI Yeast Anticancer Drug Screen. Data for the rad52 strain (AID 147);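 also: 0% = growth of vehicle-treated control cultures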; conditions: S. cerevisiae rad52 mutant growth inhibition, stronger effect = higher value
Method in brief: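 Growth of repair-deficient yeast cells was compared between compound-treated and vehicle-treated cultures to give percent inhibition.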

[2] = NCI Yeast Anticancer Drug Screen. Data for the wt1 strain (AID 149);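 also: 0% = growth of vehicle-treated wt1 cultures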; conditions: S. cerevisiae wt1 strain (SPY 50644) growth inhibition, stronger effect = higher value
Method in brief: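 Yeast wt1 strain exposed to compounds; growth inhibition measured relative to vehicle-treated controls.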

[3] = NCI Yeast Anticancer Drug Screen. Data for the rad50EPP+ strain (AID 151);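 also: 0% = growth of vehicle-treated control cultures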; conditions: S. cerevisiae rad50 mutant strain, stronger effect = higher value
Method in brief: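 Measured: growth inhibition of rad50EPP+ yeast. Reference: vehicle-treated controls. Screen uses strains with defined genetic alterations in DNA damage repair or cell cycle control.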

[4] = NCI Yeast Anticancer Drug Screen. Data for the mgt1 strain (AID 153); conditions: S. cerevisiae mgt1 mutant growth inhibition, stronger effect = higher value
Method in brief: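 Compounds were applied to mgt1 mutant yeast, and growth was then compared against vehicle-treated control cultures to give percent inhibition.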

[5] = NCI Yeast Anticancer Drug Screen. Data for the rad50 strain (AID 155);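 also: 0% = growth of vehicle-only cultures of the same strain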; conditions: S. cerevisiae rad50 strain growth inhibition, stronger effect = higher value
Method in brief: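 Yeast carrying a defined DNA repair defect were exposed to test compounds, and growth was compared with vehicle-treated controls to give percent inhibition.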

[6] = NCI Yeast Anticancer Drug Screen. Data for the mec2-1 strain (AID 157); conditions: S. cerevisiae mec2-1 strain, stronger effect = higher value
Method in brief: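 Compounds were applied to mec2-1 yeast cells. Their growth was then compared with that of vehicle-treated cultures to give growth inhibition.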

[7] = NCI Yeast Anticancer Drug Screen. Data for the rad14 strain (AID 159);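 also: 0% = growth of vehicle-treated control cultures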; conditions: S. cerevisiae rad14 strain growth inhibition, stronger effect = higher value
Method in brief: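 Yeast cells carrying a defined DNA-repair defect were exposed to compounds, and growth inhibition was calculated relative to vehicle-treated control cultures.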

[8] = NCI Yeast Anticancer Drug Screen. Data for the sgs1 mgt1 strain (AID 161);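 also: 0% = growth of cultures given vehicle only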; conditions: S. cerevisiae sgs1 mgt1 strain, stronger effect = higher value
Method in brief: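 Yeast cells carrying a defined DNA-repair defect were exposed to test compounds. Growth inhibition was measured relative to vehicle-treated controls.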

[9] = NCI Yeast Anticancer Drug Screen. Data for the CLN2oe strain (AID 163);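 also: 0% = growth of vehicle-only control cultures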; conditions: S. cerevisiae CLN2oe strain, stronger effect = higher value
Method in brief: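 Cells of an engineered yeast line with disturbed cell-cycle regulation are treated with compound. Inhibition of growth is then calculated relative to the vehicle-treated reference.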

[10] = NCI Yeast Anticancer Drug Screen. Data for the bub3 strain (AID 167); conditions: S. cerevisiae bub3 mutant strain, stronger effect = higher value
Method in brief: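 Compounds were applied to a genetically altered yeast strain carrying a cell-cycle control defect. Growth inhibition was scored against vehicle-treated controls.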

[11] = NCI Yeast Anticancer Drug Screen. Data for the wt2 strain (AID 169);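 also: 0% = growth of vehicle-treated yeast cultures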; conditions: S. cerevisiae wt2 strain growth inhibition, stronger effect = higher value
Method in brief: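 Growth of compound-treated yeast is measured and expressed as inhibition relative to vehicle-only controls.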

[12] = NCI Yeast Anticancer Drug Screen. Data for the mlh1 strain (AID 171);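 also: 0% = growth of vehicle-treated control cultures of the same strain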; conditions: S. cerevisiae mlh1 strain growth inhibition, stronger effect = higher value
Method in brief: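 Test agents were incubated with yeast bearing a defined DNA damage repair or cell cycle control alteration; values are growth inhibition normalised to vehicle-treated cultures.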

[13] = NCI Yeast Anticancer Drug Screen. Data for the sgs1 strain (AID 173);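 also: 0% = growth of vehicle-only control cultures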; conditions: S. cerevisiae sgs1 mutant, stronger effect = higher value
Method in brief: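 Strain with an altered DNA repair or cell cycle pathway exposed to compound. Growth then measured. Value = inhibition versus vehicle control.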

[14] = NCI Yeast Anticancer Drug Screen. Data for the mlh1 rad18 strain (AID 175); conditions: S. cerevisiae mlh1 rad18 strain growth inhibition, stronger effect = higher value
Method in brief: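 A repair-deficient yeast strain is exposed to test compound, and growth is scored relative to vehicle-treated controls.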

[15] = NCI Yeast Anticancer Drug Screen. Data for the rad18 strain (AID 177); conditions: S. cerevisiae rad18 mutant growth inhibition, stronger effect = higher value
Method in brief: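 DNA-repair-defective yeast; compound treatment; growth inhibition scored against vehicle.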

[16] = NCI Yeast Anticancer Drug Screen. Data for the cln2 rad14 strain (AID 165);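 also: 0% = growth equal to vehicle treated cultures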; conditions: S. cerevisiae cln2 rad14 strain, stronger effect = higher value
Method in brief: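 Strain: cln2 rad14 yeast, altered in cell cycle control and DNA damage repair. Read-out: growth inhibition vs vehicle.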

[17] = at 5.0 µM (retest, dose inferred, filed as 0.5)
[18] = at 50.0 µM (retest, dose inferred, filed as 5.0)

Measured: growth inhibition

O=C(/C=C(/c1ccccc1)N1CCCCC1)c1ccccc1
inactive: [1]; at 1.2 µM 0% | [1]; at 3.7 µM 3% | [1]; at 11.0 µM 5% | [1]; at 33.0 µM 13% | [2]; at 1.2 µM -1% | [2]; at 3.7 µM 4% | [2]; at 11.0 µM 1% | [2]; at 33.0 µM 9% | [3]; at 1.2 µM 3% | [3]; at 3.7 µM 16% | [3]; at 11.0 µM 42% | [3]; at 33.0 µM 43% | [3]; at 100.0 µM 31% | [4]; at 1.2 µM -3% | [4]; at 3.7 µM -2% | [4]; at 11.0 µM 0% | [4]; at 33.0 µM 10% | [5]; at 1.2 µM -1% | [5]; at 3.7 µM -1% | [5]; [17] 0% | [5]; at 11.0 µM 5% | [5]; at 33.0 µM 11% | [6]; at 1.2 µM -4% | [6]; at 3.7 µM -5% | [6]; [17] -12% | [6]; at 11.0 µM -3% | [6]; at 33.0 µM 7% | [6]; at 50.0 µM 53% | [7]; at 1.2 µM 3% | [7]; at 3.7 µM 6% | [7]; at 11.0 µM 9% | [7]; at 33.0 µM 30% | [8]; [17] 44% | [9]; at 1.2 µM -6% | [9]; at 3.7 µM -7% | [9]; at 11.0 µM -3% | [9]; at 33.0 µM -4% | [10]; at 1.2 µM 2% | [10]; at 3.7 µM 3% | [10]; [17] 34% | [10]; at 11.0 µM 7% | [10]; at 33.0 µM 19% | [10]; at 50.0 µM 54.8% | [11]; at 1.2 µM -1% | [11]; at 3.7 µM 1% | [11]; at 11.0 µM 1% | [11]; at 33.0 µM 15% | [12]; at 1.2 µM -4% | [12]; at 3.7 µM -1% | [12]; at 11.0 µM -3% | [12]; at 33.0 µM 5% | [13]; at 1.2 µM -1% | [13]; at 3.7 µM -1% | [13]; at 11.0 µM 3% | [13]; at 33.0 µM 20% | [14]; [17] 55% | [15]; at 1.2 µM -2% | [15]; at 3.7 µM 1% | [15]; at 11.0 µM 3% | [15]; at 33.0 µM 9%
active: [1]; at 100.0 µM 98% | [2]; at 100.0 µM 94% | [4]; at 100.0 µM 87% | [5]; [18] 92% | [5]; at 50.0 µM 90.3% | [5]; at 100.0 µM 97% | [6]; [18] 84% | [6]; at 100.0 µM 82% | [7]; at 100.0 µM 98% | [8]; [18] 94% | [8]; at 50.0 µM 82.1% | [9]; at 100.0 µM 97% | [10]; [18] 99% | [10]; at 100.0 µM 94% | [11]; at 100.0 µM 95% | [12]; at 100.0 µM 96% | [13]; at 100.0 µM 97% | [14]; [18] 99% | [14]; at 50.0 µM 89.3% | [15]; at 100.0 µM 97%

CCCCCCOC(=O)NCCOC(=O)Nc1ccccc1
inactive: [1]; at 1.2 µM 1% | [1]; at 3.7 µM 3% | [1]; at 11.0 µM 7% | [1]; at 33.0 µM 7% | [1]; at 100.0 µM 6% | [2]; at 1.2 µM 1% | [2]; at 3.7 µM 1% | [2]; at 11.0 µM 2% | [2]; at 33.0 µM 2% | [2]; at 100.0 µM 1% | [3]; at 1.2 µM 3% | [3]; at 3.7 µM 6% | [3]; at 11.0 µM 11% | [3]; at 33.0 µM 17% | [3]; at 100.0 µM 15% | [4]; at 1.2 µM -1% | [4]; at 3.7 µM 1% | [4]; at 11.0 µM 3% | [4]; at 33.0 µM 22% | [4]; at 100.0 µM 4% | [5]; at 1.2 µM 4% | [5]; at 3.7 µM 5% | [5]; [17] 0% | [5]; at 11.0 µM 7% | [5]; at 33.0 µM 8% | [5]; [18] 5% | [5]; at 50.0 µM 19.7% | [5]; at 100.0 µM 7% | [7]; at 1.2 µM 6% | [7]; at 3.7 µM 7% | [7]; at 11.0 µM 12% | [7]; at 33.0 µM 17% | [7]; at 100.0 µM 16% | [8]; [17] 12% | [8]; [18] 10% | [8]; at 50.0 µM 20.2% | [9]; at 1.2 µM 1% | [9]; at 3.7 µM 4% | [9]; at 11.0 µM 1% | [9]; at 33.0 µM 3% | [9]; at 100.0 µM -2% | [16]; [17] 5% | [16]; [18] 19% | [16]; at 50.0 µM 6.5% | [10]; at 1.2 µM 3% | [10]; at 3.7 µM 2% | [10]; [17] 9% | [10]; at 11.0 µM 5% | [10]; at 33.0 µM 1% | [10]; [18] -2% | [10]; at 50.0 µM 11.1% | [10]; at 100.0 µM 0% | [11]; at 1.2 µM 1% | [11]; at 3.7 µM -1% | [11]; at 11.0 µM -1% | [11]; at 33.0 µM 0% | [11]; at 100.0 µM -2% | [12]; at 1.2 µM -1% | [12]; at 3.7 µM -1% | [12]; at 11.0 µM 2% | [12]; at 33.0 µM 4% | [12]; at 100.0 µM 6% | [13]; at 1.2 µM 2% | [13]; at 3.7 µM 2% | [13]; at 11.0 µM 3% | [13]; at 33.0 µM 9% | [13]; at 100.0 µM 9% | [14]; [17] 19% | [14]; [18] 53% | [14]; at 50.0 µM 17.7% | [15]; at 1.2 µM 2% | [15]; at 3.7 µM 2% | [15]; at 11.0 µM 13% | [15]; at 33.0 µM 4% | [15]; at 100.0 µM 6%
